Sampled rows, rich in hits. Any-hit rate of the full collection: about 8.3%.
FMDV antiviral = blocks foot and mouth disease virus | FMDV antiviral cell-based qHTS | AID 1159524 | actives 1.2% (n = 410,000) | Potency, µM (highest dose often 57.9 µM), hits mostly inhibitors; calls by dose curve; tested in HEK293T cells; note: read-out not given here; nearly all actives have a fitted effect of over 45% in size
HCV inh = HCV inhibition | actives 3.4% (n = 340,000) | AID 651820 | Potency, µM (highest dose often 41.8 µM), actives largely listed as inhibitors | Huh7.5.1 HCVcc-Cre infection, luciferase reporter, 44 h
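Cells seeded at 1,000/well and cultured 4 h, then compounds added followed by HCVcc-Cre virus (~0.5 moi). After 44 h further culture, luciferase substrate was added, plates held 15 min at room temperature, and luminescence read for 15 sec.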
HCMV inh = human cytomegalovirus inhibition | HFF cells, HCMV-luciferase reporter, 72 h; hits give low values | activity change, negative = inhibition, % at 57.5 µM | actives 4.5% (n = 410,000); in the data active = activity change below about -60%; inconclusive = no clear call, values can overlap the other calls; inactive = above about -39%
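Cell-based, HFFs, 1000 cells/well, 16 h 37C; cpds in DMSO + HCMV-luc, MOI 1 PFU/cell; 72 h 37C; OneGlo luminescence after 5 min RT; norm. to buffer vs Salinomycin 10uM.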
Marburg entry inh = inhibitors of Marburg virus binding or cell entry; Marburg virus pseudotyped entry inhibition, cell reporter; Potency, µM (series often up to 37.8 µM), most hits filed as inhibitors; actives 1.8% (n = 300,000); AID 540276; calls by dose curve; tested in HEK293 cells
Giardia FBPA inh = inhibitors of Giardia lamblia fructose-1,6-bisphosphate aldolase. A8B2U2. purified Giardia FBPA. Potency, µM (highest dose often 59.6 µM), actives largely listed as inhibitors. actives 0.71% (n = 290,000). AID 2451; note: nearly all actives have a fitted effect of over 55% in size
Target sequence (A8B2U2 whole entry, looked up): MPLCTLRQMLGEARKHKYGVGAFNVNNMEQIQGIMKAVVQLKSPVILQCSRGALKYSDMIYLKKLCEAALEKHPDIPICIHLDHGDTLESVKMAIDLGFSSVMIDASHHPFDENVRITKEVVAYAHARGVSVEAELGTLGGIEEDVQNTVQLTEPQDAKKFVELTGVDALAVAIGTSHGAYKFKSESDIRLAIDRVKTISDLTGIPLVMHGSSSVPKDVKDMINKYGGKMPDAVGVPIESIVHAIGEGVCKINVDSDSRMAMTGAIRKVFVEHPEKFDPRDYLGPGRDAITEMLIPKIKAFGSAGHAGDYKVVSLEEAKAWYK
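Giardia FBPA (40 nM reagent) was preincubated 10 min at RT with compound (up to 57.5 uM final), then substrate plus GAPDH/TPI/NAD/arsenate coupling system with diaphorase/resazurin was added; resorufin fluorescence (525/598 nm) was read after 20 min.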
LASV entry inh = inhibitors of Lassa virus binding or cell entry | actives 1.2% (n = 300,000) | Potency, µM (series often up to 37.9 µM), hits mostly inhibitors | Lassa virus pseudotype entry inhibition, cell reporter; calls by dose curve; tested in HEK293 cells; note: nearly all actives have a fitted effect of over 50% in size
HCV inh confirm = HCV inhibition, cherry-pick confirmation; HCVcc-Cre infectious virus cell assay, luciferase, inhibition; Potency, µM (series often up to 41.8 µM), hits mostly inhibitors; shares compounds with HCV inh; actives 78% (n = 640); note: nearly all actives have a fitted effect of over 80% in size
HCV cytotox = counter-screen for HCV inhibitors: host cell cytotoxicity | shares compounds with HCV inh | HCV host cell line cytotoxicity counterscreen | Potency, µM (highest dose often 41.8 µM), actives largely listed as inhibitors | actives 22% (n = 640);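 note: 44 h compound exposure; nearly all actives have a fitted effect of over 55% in size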
Numbers stand for hits; n = inactive; u = inconclusive; x = no result given; ! = repeats disagree. Unless noted, calls come from the whole dose curve; as a rule, active = well fitted curve in the direction sought with a large enough effect; inconclusive = small, poorly fitted or top-dose-only effect, or another doubt; inactive = no such curve, though single readings can be large; an effect the other way counts as inactive or inconclusive.

SMILES	FMDV antiviral	HCV inh	HCMV inh	Marburg entry inh	Giardia FBPA inh	LASV entry inh	HCV inh confirm	HCV cytotox
O=C(Nc1ccc2c(c1)OCO2)Nc1ccc2c(c1)OCO2	n	n	n	x	n	x	x	x
CC(C)c1nnc(NC(=O)c2nc(SCc3ccc(F)cc3)ncc2Cl)s1	n	x	n	n	x	n	x	x
COc1cc(OC)cc(-c2c(-c3cccs3)c3cc(-c4ccc5[nH]ccc5c4)ccc3n2C)c1	n	11µM	n	x	x	x	14µM	n
C/C(=N\Nc1nc(-c2ccc(C)cc2)nc2ccccc12)c1ccc([N+](=O)[O-])cc1	x	x	x	x	n	x	x	x
Cc1c(C(=O)OC2CCCCCC2)[nH]c2c1C(=O)CC(c1ccccc1Cl)C2 (centres undefined)	n	x	n	u	x	u	x	x
C=C1C(=O)O[C@@]23[C@H]1CC[C@@H](C)[C@@H]2CC[C@@]1(C)O[C@@H]31	u	2.82µM	x	x	x	x	u	n
CCCCC(=O)Nc1ccc(NC(=O)c2ccc3c(c2)OCO3)cc1OC	n	2.51µM	n	n	n	n	u	n
CCCCn1c(SCn2nnc3ccccc3c2=O)nc2cc(S(N)(=O)=O)ccc21	x	u	n	n	n	n	0.0011µM	n
N#C/C(=C\c1ccccc1[N+](=O)[O-])c1nc(C2CC2)cs1	n	n	n	n	n	n	x	x
Cc1ccc(N/C=C/C(=O)c2ccco2)c(O)c1	n	n	n	x	n	x	x	x
COc1cc2c(=O)n(CCC(=O)NCC3CCCO3)c(=O)n(CC(=O)c3ccc(Cl)cc3)c2cc1OC (centres undefined)	n	2µM	n	x	n	x	7.9µM	n
CCOC(=O)C1(Cc2ccccc2C(F)(F)F)CCN(C2CCN(C(C)C)CC2)CC1	n	3.16µM	-68.6	7.3µM	n	u	11.2µM	n
O=C1ON=C(c2ccccc2)/C1=C/c1cccnc1	n	n	u	x	n	x	x	x
CCCC(=O)NNc1c2ccccc2nc2ccccc12	n	1.4µM	n	n	n	n	0.56µM	0.5µM
c1ccc(C2Nc3ccccc3-c3nc4ccccc4n32)cc1 (centres undefined)	n	n	n	u	n	u	x	x
Cc1ccc(-n2c(=O)c3c(c4cc(C)ccc4n3C)n(CC(=O)NCCC3=CCCCC3)c2=O)cc1	n	x	n	x	x	n	x	x
C=C1C(=O)C=C2CN(C(=O)c3ccccc3)[C@@](Cc3ccc(OC)cc3)(C(=O)OC)[C@@H]12	x	x	x	x	n	x	x	x
NC(CC(=O)Nc1ccc(Oc2cc(F)c(F)cc2Br)cc1)C(=O)O (centres undefined)	n	x	x	x	u	x	x	x
COc1ccc2nc(C)c3cc(C)oc3c2c1	n	8.9µM	n	n	n	n	22µM	n
Cc1cc(C)nc(/N=C(\N)Nc2ccc(CC(=O)OC(C)C)cc2)n1	n	3.5µM	n	u	n	n	2.8µM	n
C=C(c1ccccc1Cl)[n+]1ccccc1	n	4.47µM	-60.2	u	n	n	7.05µM	25µM
O=C(CN(Cc1ccccc1)C1=NCCS1)c1ccc(Cl)cc1	n	6.31µM	n	u	n	n	8.87µM	n
CCOC(=O)CC(=O)CSc1nc2sc(C)cc2c(=O)n1Cc1ccco1	n	u	n	n	n	n	11µM	n
[O-][n+]1onc2c3cc(-c4ccccc4)nnc3ccc21	n	u	-99	n	n	n	u	n
Cc1nc(SCC(=O)Nc2cccc(Cl)c2)n[nH]1	n	n	n	n	n	n	x	x
SMILES	FMDV antiviral	HCV inh	HCMV inh	Marburg entry inh	Giardia FBPA inh	LASV entry inh	HCV inh confirm	HCV cytotox
NC(=S)NN=C1c2ccccc2-c2cc(Br)ccc21	u	u	n	u	x	n	6.3µM	n
COC(=O)C1=C(C)N(Cc2ccccc2)C(=NCC(C)C)NC1c1ccc(Br)cc1 (centres undefined)	x	x	x	n	x	x	x	x
CC1=C(C)/C(=N/OC(=O)c2cccc([N+](=O)[O-])c2)C=CC1=O	u	7.1µM	x	u	u	n	31µM	31µM
Cc1cc(C(=O)CSc2nnc(-c3ccco3)o2)c(C)n1Cc1ccco1	n	u	n	n	n	n	16µM	u
COc1ccc(OC)c(Nc2nc3ccccc3n3c(C)nnc23)c1	n	x	n	n	x	n	x	x
Cc1cc(C)cc(NC(=O)CN2C(=O)CCc3cc(S(=O)(=O)N4CCCCC4)ccc32)c1	n	x	n	x	x	n	x	x
COc1cc(=O)n2c(c1C(=O)N(C)Cc1cscn1)CCN(C(=O)c1ccc(C)c(C)c1)CC2	n	x	x	x	x	x	x	x
N#CC1=C(N)N(c2ccccc2)C(c2cccc([N+](=O)[O-])c2)C1(C#N)C#N (centres undefined)	u	n	u	n	n	n	x	x
Cc1ccc(-n2c(-c3ccc(Br)cc3)c[n+]3c2CCc2ccc4cccnc4c2-3)cc1	1.1µM	2.5µM	-104	2.3µM!	x	6.5µM	6.3µM	14µM
CCCSCCCNC(=O)c1sc2nc(C)cc(C)c2c1-n1cccc1	n	x	n	u	x	n	x	x
COC(=O)[C@]1(S(=O)(=O)c2ccccc2)CC(=O)N(Cc2ccccc2)[C@@H]1c1ccccc1	x	x	n	x	x	x	x	x
CNc1nc(N2CCc3ccccc32)ncc1F	x	3.2µM	n	n	u	u	20µM	u
COc1cc(Cl)c(C)cc1NC(=O)CSc1cc(Cl)ccc1Cl	n	u	n	n	n	u	11µM	n
O=C(Nc1ccc(Cl)c(Cl)c1)Nc1nnc(CC2=CCCCC2)s1	u	2.82µM	u	x	n	x	7.05µM	7.91µM
Cc1cc(C)n(-c2ccc(C(=O)Nc3ccc4c(c3)OCCO4)cc2)n1	n	u	n	n	n	n	u	n
CC(OC(=O)/C=C/c1ccc2ccccc2n1)C(=O)N(C)c1ccccc1 (centres undefined)	n	u	n	x	x	x	x	x
O=[N+]([O-])c1cccc2ccc(/C=C/c3ccc(F)cc3)nc12	n	1µM	n	n	n	n	3.15µM	n
CCc1ccc2[nH]c(=O)c(CN(Cc3ccccc3OC)Cc3nnnn3Cc3ccco3)cc2c1	u	8.9µM	n	u	n	u	25µM	n
Cc1ccc(Cn2ncc3c(N4CCN(CCc5ccccc5)CC4)ncnc32)cc1	u	5µM	n	u	n	n	11µM	25µM
C=CCNC(=O)c1ccc(Cn2c(=S)[nH]c3cc4c(cc3c2=O)OCO4)cc1	n	u	n	n	n	n	2.5µM	n
CC(C)(O)C#Cc1ccc([C@@H]2C[C@H]3CN(c4ccccc4)C(=O)[C@]34CCCN24)s1	n	u	-99	u	n	u	7µM	n
COc1ccc(C(CC(=O)Nc2ccc(F)c(Cl)c2)N2Cc3ccccc3C2=O)cc1OC (centres undefined)	n	x	n	x	x	n	x	x
c1ccc2c(c1)[nH]c1c(N3CCCC3)ncnc12	12.6µM	8.91µM	u	u	n	n	7.05µM	15.8µM

Compound activity as filed in PubChem.
